Compounds with a hit are over-represented: about 3.4% of the library has one in this group of screens.
PLC-beta3 inh: PLC-beta3 (human) inhibition, primary screen. inhibition, % at 12.2 µM. Purified PLC-beta3, fluorogenic substrate, fluorescence. actives 0.18% (n = 370,000). AID 720704. Q01970; in the data active = inhibition above about 11%
KLK7 zymogen act: activates the human kallikrein-7 zymogen. P49862. purified proKLK7, EDANS-DABCYL substrate fluorescence; 100% is mature enzyme control, 0% vehicle. activation, % at 7 µM. actives 0.9% (n = 370,000);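 active = activation above the mean of all tested compounds plus 3 SD, computed per campaign excluding outliers beyond control limits, cut at about 13% in these data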
PLC-gamma1 inh: PLC-gamma1 (human) inhibition, primary screen; AID 720700; purified PLC-gamma1, fluorogenic substrate, fluorescence; inhibition, % at 12.2 µM; actives 0.84% (n = 370,000); in the data active = inhibition above about 9.5%
ADAM17 inh: inhibits human ADAM17; inhibition, % at 6.95 µM; recombinant ADAM17, EDANS/DABCYL FRET peptide cleavage; actives 0.83% (n = 370,000); AID 720648; P78536;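 active = inhibition above the mean of compounds lying between control limits plus 3 SD, set per campaign, cut at about 8.5% in these data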
ADAM10 inh: inhibits human ADAM10; recombinant ADAM10, EDANS/DABCYL FRET peptide cleavage, 3 h; inhibition, % at 7 µM; O14672; AID 720582; actives 0.62% (n = 370,000);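 active = inhibition above a per-campaign cutoff equal to the mean of compounds falling between control-based bounds plus 3 SD, cut at about 20% in these data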
Target sequence (O14672 214-748 limits assumed): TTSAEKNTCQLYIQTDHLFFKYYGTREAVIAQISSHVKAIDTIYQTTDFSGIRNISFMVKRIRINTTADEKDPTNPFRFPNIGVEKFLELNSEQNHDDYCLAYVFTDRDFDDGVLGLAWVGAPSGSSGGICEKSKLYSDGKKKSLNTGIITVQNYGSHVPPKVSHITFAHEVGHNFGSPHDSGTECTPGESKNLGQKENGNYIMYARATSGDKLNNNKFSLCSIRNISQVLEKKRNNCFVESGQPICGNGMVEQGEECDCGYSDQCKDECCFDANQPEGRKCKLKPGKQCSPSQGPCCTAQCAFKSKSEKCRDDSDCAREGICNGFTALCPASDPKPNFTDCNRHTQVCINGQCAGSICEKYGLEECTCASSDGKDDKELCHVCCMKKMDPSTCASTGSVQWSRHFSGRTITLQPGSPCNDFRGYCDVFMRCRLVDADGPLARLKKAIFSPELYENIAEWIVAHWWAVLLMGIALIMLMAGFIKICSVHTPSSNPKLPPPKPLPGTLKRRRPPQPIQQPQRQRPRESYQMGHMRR
sPLA2-III inh: Blocks human group III sPLA2 activity; Q9NZ20; QFRET BODIPY PC-A2 liposome hydrolysis, fluorescence; inhibition, % at 12.2 µM; actives 0.56% (n = 370,000); AID 743126;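 active = inhibition above mean plus 3 SD of compounds lying within the high and low control bounds, cut at about 19% in these data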
ADAM10 ctr: ADAM10 inhibition, counter-screen for ADAM17 exosite hits | shares compounds with ADAM17 inh | recombinant ADAM10, EDANS/DABCYL FRET peptide cleavage, 3 h | inhibition, % at 6.95 µM | actives 47% (n = 2,900) | AID 743256;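 active = mean inhibition over the triplicate runs exceeds the activity threshold set in the earlier primary screen, cut at about 20% in these data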
ADAM17 confirm: human ADAM17 inhibition, confirmation; shares compounds with ADAM17 inh; recombinant ADAM17, EDANS/DABCYL QFRET peptide cleavage; inhibition, % at 6.95 µM; actives 65% (n = 2,900); AID 743257;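 active = mean inhibition across replicates above the hit cutoff set in the primary screen, cut at about 8.5% in these data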
Large screens that a line does not name were inactive (follow-up assays come after a bar, where shown).

COc1ccc(-c2n[nH]c(=S)n2-c2ccc(Br)cc2)cc1OC	ADAM17 inh 11 | ADAM10 ctr inactive | ADAM17 confirm 37
Cc1ccc(CN2CC(=O)N3[C@H]4c5cc(Cl)ccc5OC[C@@H]4[C@H](c4ccccc4)[C@]3(C)C2=O)cc1	ADAM17 inh 9.4 | ADAM10 ctr inactive | ADAM17 confirm inactive
CN=c1scc(-c2ccccc2F)n1/N=C/c1ccc(O)c(O)c1O	none
Cc1cc(C(=O)N/N=C/C=C/c2ccccc2)n[nH]1	none
NS(=O)(=O)c1ccc(N/N=C/c2ccccc2C(=O)O)c([N+](=O)[O-])c1	none
CC(C)CNC(=O)CC1Oc2ccccc2NC1=O (configuration not stated)	none
Cc1ccc(NC(=O)c2ccc3c(c2)OCCO3)cc1S(=O)(=O)Nc1cccc(Cl)c1	ADAM17 inh 9.8 | ADAM10 ctr 21 | ADAM17 confirm 11
CC(=O)NNC(=O)CC(=O)Nc1nc(C23CC4CC(CC(C4)C2)C3)cs1	ADAM17 inh 8.9 | ADAM10 ctr inactive | ADAM17 confirm inactive
Cc1nc2c(OCc3cc(Cl)cc(Cl)c3)cccn2c1N(C)C(=O)CCC1CCCC1	ADAM17 inh 11 | ADAM10 ctr inactive | ADAM17 confirm 10
CNC(=O)CC1C(=O)N(c2ccc(Cl)cc2)C(=S)N1CCc1ccc(OC)c(OC)c1 (configuration not stated)	ADAM17 inh 8.7 | ADAM10 ctr inactive | ADAM17 confirm inactive
COc1cccc(Cn2cc(COC(=O)NCCc3ccccc3)nn2)c1	none
CC1CC2(CC(C)(C(=O)CSc3nc4ccccc4s3)OC2=O)C(=O)O1 (configuration not stated)	none
COCCCNC(=O)C[C@@H]1C(=O)N2CCCC3=C2[C@@]1(C(=O)OC)CCCC3	none
Cc1ccc(N(CC(=O)Nc2ccccc2C(=O)NCc2ccco2)S(=O)(=O)c2ccccc2)cc1C	none
Cc1cc(N2CCN(C(=O)OC(C)(C)C)C[C@@H]2C)ccc1N1CCN(Cc2ccccc2)[C@@H](C)C1	none
O=C(Nc1ccc(F)cc1F)C1CCCN1S(=O)(=O)c1cccnc1 (configuration not stated)	none
Cn1cc(C(=O)N/N=C/c2cccs2)c2ccccc21	ADAM17 inh 8.9 | ADAM10 ctr inactive | ADAM17 confirm inactive
CCC(c1ccc(OC)cc1)c1cn(C)c2ccccc12 (configuration not stated)	none
O=C1N[C@@H](Cc2c[nH]c3ccccc23)COC(=O)[C@@H](Cc2ccc(F)cc2)CC/C=C/C[C@@H]1CC(=O)N(CCO)Cc1ccccc1	ADAM17 inh 10 | ADAM10 ctr 59 | ADAM17 confirm 28
COc1ccc(NC(=O)N(C)C[C@H]2Oc3ccc(NC(=O)Nc4ccc(C(F)(F)F)cc4)cc3C(=O)N([C@H](C)CO)C[C@@H]2C)cc1	ADAM17 inh 8.7 | ADAM10 ctr 36 | ADAM17 confirm 18
COCCN=C1S/C(=C\c2cc(C)n(-c3ccc(F)cc3F)c2C)C(=O)N1C	none (no result: KLK7 zymogen act)
Cc1noc(C)c1NC(=O)Nc1cccc2c1O[C@H](CN(C)S(=O)(=O)c1ccc(F)cc1)[C@@H](C)CN([C@H](C)CO)C2=O	ADAM17 inh 11 | ADAM10 ctr inactive | ADAM17 confirm inactive
O=C1CC(N(CCc2ccccc2)C(=S)Nc2ccccc2)C(=O)N1c1ccccc1 (configuration not stated)	ADAM17 inh 8.7 | ADAM10 ctr inactive | ADAM17 confirm 8.9
CCCCC1CCC(C(=O)N(CCOC)c2c(N)n(CC(C)C)c(=O)[nH]c2=O)CC1 (configuration not stated)	PLC-gamma1 inh 14, ADAM17 inh 9.3 | ADAM10 ctr inactive | ADAM17 confirm inactive

Screening results deposited in PubChem BioAssay by The Scripps Research Institute Molecular Screening Center.
